Measurements: PubChem BioAssay (NCATS)
Results filed as inconclusive are left out. Values without a mark were called inactive. Activity calls are given as the source filed them. The call rests on the fitted dose curve; in most records, active means well fitted inhibition curve with a large enough effect; inconclusive means small, poorly fitted or top-dose-only effect; inactive means no such curve, though single readings can be large or run the other way.

Target: Cytochrome P450 3A7 (Homo sapiens) (UniProt P24462)
Test: Cytochrome P450 family 3 subfamily A member 7 (CYP3A7) small molecule antagonists: luciferase biochemical qHTS assay (AID 1963596); further: nearly all actives have a fitted effect of over 40% in size
Conditions: P450-Glo CYP3A7 enzyme luminescence, 1 h; series mostly up to 57.4 µM; activity change, negative = inhibition: at the top concentration
Summary of the method: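 Luminescence read-out (relative luminescence units) after 20 min with detection reagent, which stops the reaction. Enzyme, proluciferin substrate and compound preincubated 10 min, RT; NADPH regeneration system then started 1 h reaction. Ketoconazole as positive control.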
On the % scale 0 is the no-effect control and ±100 the full control effect; potency means the concentration at half of the fitted maximal effect.

Chain of Cytochrome P450 3A7 (Homo sapiens) (P24462 whole entry, looked up): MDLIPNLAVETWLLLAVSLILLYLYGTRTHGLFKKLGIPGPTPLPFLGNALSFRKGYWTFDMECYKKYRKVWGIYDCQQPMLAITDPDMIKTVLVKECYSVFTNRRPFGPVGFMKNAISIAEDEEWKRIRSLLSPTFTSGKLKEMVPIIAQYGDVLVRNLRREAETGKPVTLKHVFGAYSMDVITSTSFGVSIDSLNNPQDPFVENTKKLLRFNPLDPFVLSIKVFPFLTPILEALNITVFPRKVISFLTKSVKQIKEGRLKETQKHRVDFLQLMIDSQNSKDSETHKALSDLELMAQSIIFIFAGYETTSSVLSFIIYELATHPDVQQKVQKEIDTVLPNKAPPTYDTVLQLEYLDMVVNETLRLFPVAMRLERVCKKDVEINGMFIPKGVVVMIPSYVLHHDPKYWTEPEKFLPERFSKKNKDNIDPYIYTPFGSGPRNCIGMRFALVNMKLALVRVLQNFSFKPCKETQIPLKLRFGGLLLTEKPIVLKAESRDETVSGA

SMILES	activity change, negative = inhibition	Potency
CCOc1ccc(C(NC(=O)c2cc(OC)c(OC)c(OC)c2)c2cc(Cl)c3cccnc3c2O)cc1 (stereo not given)	-7.34%	
CN(C)CCOC(c1ccc(Cl)cc1)c1ccccn1 (stereo not given)	-18.6%	
COc1ccc(NC(=O)c2ccc(-c3ccc(C(N)=O)cc3C)cc2)cc1N1CCN(C)CC1	-14.3%	
CC1(C)CC1C(=O)NC(=CCCCCSCC(N)C(=O)O)C(=O)O (stereo not given)	-6.35%	
CC(CCC(=O)O)C1CC[C@H]2C3[C@H](O)C[C@@H]4C[C@H](O)CCC4(C)[C@H]3C[C@H](O)C12C (stereo not given in full)	-26.2%	
COC(=O)CCC(=O)CN	-1.05%	
Nc1nc(-n2cc(C(=O)O)c(=O)c3cc(F)c(N4CC(O)C4)c(Cl)c32)c(F)cc1F	-7.53%	
CCOc1ccc(CNC(=O)Cn2c(=O)c3cccn3c3ccc(F)cc32)cc1		425 nM (active)
O=C(Nc1ccc(Br)cc1)c1cc(Br)c(Br)s1	-13.6%	
O=P(O)(O)OC(CO)CO	-2.72%	
Cn1c(=O)cc(N2CCCC(N)C2)n(Cc2cc(F)ccc2C#N)c1=O (stereo not given)	-28.3%	
CCc1cnc(N2CCC(c3nc(COc4ccc(-n5cnnn5)cc4)cs3)CC2)nc1	0%	
C[N+]1(CCCCC[N+]2(C)CCCC2)CCCC1	-7.69%	
O=C(O)c1cccc(-c2ccc(-c3cn(C(=O)N4CCCCC4Cc4ccccc4)nn3)cc2)c1 (stereo not given)	0%	
Cc1ccc(CNC(=O)C2CCN(S(=O)(=O)c3c(C)noc3/C=C/c3ccccc3F)CC2)o1	3.63%	
CC1(C#N)CCN(c2c(C(=O)N3CCC(C(=O)C4CC4)CC3)cnc3ccc(F)cc23)CC1	0%	
CN1CCN(c2cc3c(cc2F)c(=O)c(C(=O)O)cn3-c2ccc(F)cc2)CC1	15%	
COc1ccc(C#Cc2ccc(C(=O)N3CCC[C@@H](O)C3)c(F)c2)cc1	-7.99%	
Cc1ccc(Nc2nc3nonc3nc2Nc2cccc(C(F)(F)F)c2)cc1Cl	-28.6%	
CCOC(=O)C1=C(O)c2ccccc2S(=O)(=O)N1C	-6.4%	

SMILES	activity change, negative = inhibition	Potency
CC(C)(C)NCCCNC(=O)c1cccc(Br)c1	-0.932%	
COc1ccc2cc(Br)ccc2c1	0%	
NC(=O)c1cccc2cn(-c3ccc(C4CCCNC4)cc3)nc12 (stereo not given)	-8.79%	
O=C(Cn1c(=O)n(-c2ccc(Cl)cc2)c(=O)c2oc3ccccc3c21)Nc1ccccc1	-11.9%	
COc1ccc(NC(=O)CSc2nc(-c3cccs3)cc(C(F)(F)F)n2)cc1OC	9.64%	
CC(=O)O[C@@H]1C(=O)O[C@@H]2[C@H]1OC(=O)[C@@H]2OC(C)=O	7.09%	
c1ccc2ccccc2c1	4.22%	
CNc1ccc([N+](=O)[O-])cc1-n1cnc(-c2ccc(C(F)(F)F)cc2)c1	27.7%	
CC(C)[C@H](N)C(=O)O	-0.829%	
Cc1ccc(Cn2c(SCc3ccc(C(=O)N4CCCCCC4)cc3)nc3ccncc32)cc1	4.01%	
COc1ccc(NC(=O)c2ccc(-c3ccc(C(=N)N)cc3C)cc2)cc1N1CCN(C)CC1	-26.3%	
O=C(O)C1CN(Cc2ccc(-c3nc4cc(Cc5ccccc5F)ccc4s3)c(F)c2)C1	-6.84% [at 11.5 µM]	
CC12CCC(C[N+](C)(CCC[N+](C)(C)C)C1)C2(C)C (stereo not given)	-18.7%	
COC(=O)C(CN)c1c[nH]c2ccc(OC)cc12 (stereo not given)	20.6%	
CCNCc1nc2c(N)nc3ccccc3c2n1CC(C)(C)O	7.02%	
CCCC(CCC)C(N)=O	-2.19%	
CC1(C)[C@H]2C[C@H](C/C=C\CCCC(=O)O)[C@@H](NC(=O)c3csc4ccc(O)cc34)[C@@H]1C2	16.7%	
CCCCCCCCCCCCCCCCCC[N+](C)(C)CCC[Si](OC)(OC)OC	-7.83%	
Cc1ccc(C2=Nc3ccccc3N(CC(=O)Nc3ccccc3F)C(=O)C2)cc1C	18.6%	
Cc1c(C)n(CCN(C)C)c2ccc(C(=O)OCCN(C)C)cc12	-0.197%	
